In PubChem BioAssay AID1159580 (chemical genetic matrix, 2015):
Values joined by “and” are separate entries in the source; they are usually repeats but may differ in a detail not shown here. Equal entries are not always repeated. Among all 5,500 compounds or so, about 2,000 (36%) were called active. Roughly 18% stayed inconclusive and do not appear here. Rule as the data show it: active = normalized growth mostly below about 0.91 (no sharp cut-off); inconclusive = no clear call, values can overlap the other calls; inactive = mostly above about 0.92. This is one part of the list.

Assay: chemical genetic growth profiling, strain panel (AID 1159580);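 also: tested at 20 µM; growth read once vehicle control cultures reached saturation at 30 °C; 1 = growth at the plate median or of vehicle wells; lower values mean less growth of the strain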
Conditions: S. cerevisiae deletion strains, growth OD

Measured: normalized growth

COc1cc(CNC(=O)CCCC/C=C/C(C)C)ccc1O
inactive: locus YAL013W, strain DEP1, hits give low values 1.01 | locus YAL021C, strain ccr4, hits give low values 0.971 | locus YAL026C, strain drs2, hits give low values 0.994 | locus YAL030W, strain snc1, hits give low values 0.987 | locus YBL061C, strain skt5, hits give low values 0.99 | locus YBR009C, strain hhf1, hits give low values 0.951 | locus YBR021W, strain FUR4, hits give low values 0.978 | locus YBR023C, strain chs3, hits give low values 0.975 | locus YBR171W, strain sec66, hits give low values 0.979 | locus YBR229C, strain ROT2, hits give low values 0.994 | locus YBR231C, strain swc5, hits give low values 0.981 | locus YBR279W, strain paf1, hits give low values 0.983 | locus YCL011C, strain gbp2, hits give low values 0.979 | locus YCL016C, strain dcc1, hits give low values 0.989 | locus YCL029C, strain bik1, hits give low values 0.988 | locus YCL069W, strain vba3, hits give low values 0.992 | locus YCR088W, strain abp1, hits give low values 0.964 | locus YDL005C, strain med2, hits give low values 0.965 | locus YDL035C, strain GPR1, hits give low values 0.972 | locus YDL040C, strain nat1, hits give low values 0.997 | locus YDL074C, strain BRE1, hits give low values 0.979 | locus YDL101C, strain DUN1, hits give low values 1.01 | locus YDL134C, strain PPH21, hits give low values 1 | locus YDL185W, strain tfp1, hits give low values 0.986 | locus YDL192W, strain arf1, hits give low values 0.989 | locus YDR001C, strain nth1, hits give low values 0.997 | locus YDR069C, strain doa4, hits give low values 0.981 | locus YDR101C, strain arx1, hits give low values 0.969 | locus YDR137W, strain rgp1, hits give low values 0.997 | locus YDR159W, strain sac3, hits give low values 0.999 | locus YDR162C, strain NBP2, hits give low values 1.04 | locus YDR195W, strain ref2 0.959 | locus YDR297W, strain sur2, hits give low values 0.973 | locus YDR318W, strain mcm21, hits give low values 1 | locus YDR334W, strain swr1, hits give low values 0.998 | locus YDR335W, strain msn5, hits give low values 0.968 | locus YDR388W, hits give low values 0.99 | locus YDR392W, strain spt3, hits give low values 0.956 | locus YDR502C, strain sam2, hits give low values 0.961 | locus YEL003W, strain gim4, hits give low values 0.984 | locus YEL037C, strain rad23, hits give low values 0.99 | locus YEL061C, strain CIN8 (second series), hits give low values 0.983 | locus YEL061C, strain CIN8, hits give low values 1.01 | locus YER015W, strain faa2, hits give low values 1 | locus YER016W, strain bim1, hits give low values 1.01 | locus YER110C, hits give low values 0.969 | locus YER111C, strain swi4, hits give low values 0.991 | locus YER155C, strain BEM2 (second series), hits give low values 0.953 | locus YER155C, strain BEM2, hits give low values 0.994 | locus YER167W, strain BCK2, hits give low values 1.01 | locus YFR010W, strain ubp6, hits give low values 0.973 | locus YGL078C, strain dbp3, hits give low values 0.974 | locus YGL086W, strain mad1, hits give low values 0.996 | locus YGL167C, strain pmr1, hits give low values 0.988 | locus YGL173C, strain kem1, hits give low values 0.978 | locus YGL227W, strain vid30, hits give low values 0.975 | locus YGL240W, strain doc1, hits give low values 0.975 | locus YGL248W, strain PDE1, hits give low values 1.02 | locus YGL253W, strain hxk2, hits give low values 0.987 | locus YGR135W, strain pre9, hits give low values 0.991 | locus YGR252W, strain gcn5, hits give low values 0.898 | locus YHR013C, strain ard1, hits give low values 0.999 | locus YHR027C, strain rpn1, hits give low values 0.984 | locus YHR030C, strain SLT2, hits give low values 1.02 and 0.997 | locus YHR079C, strain IRE1 (second series), hits give low values 1 | locus YHR079C, strain IRE1, hits give low values 0.989 | locus YHR094C, strain hxt1, hits give low values 0.981 | locus YHR129C, strain ARP1, hits give low values 1.02 | locus YHR142W, strain chs7, hits give low values 0.998 | locus YHR200W, strain rpn10, hits give low values 1.01 | locus YIL066C, strain RNR3, hits give low values 1.01 | locus YIL073C, strain SPO22, hits give low values 0.972 | locus YIL125W, strain kgd1, hits give low values 0.993 | locus YIR030C, strain dcg1, hits give low values 0.986 | locus YJL092W, strain hpr5, hits give low values 0.99 | locus YJL095W, strain BCK1 (second series), hits give low values 0.986 | locus YJL095W, strain BCK1, hits give low values 1.05 and 0.999 | locus YJL115W, strain asf1, hits give low values 0.979 | locus YJL129C, strain trk1, hits give low values 0.955 | locus YJL134W, strain LCB3, hits give low values 1.01 | locus YJL154C, strain vps35, hits give low values 0.98 | locus YJL164C, strain tpk1, hits give low values 0.994 | locus YJL166W, strain qcr8, hits give low values 0.973 | locus YJL168C, strain set2, hits give low values 0.981 | locus YJL187C, strain SWE1 (second series), hits give low values 1.01 | locus YJL187C, strain SWE1, hits give low values 0.994
